# Bioassay records from PubChem.
# This is a sample that favours compounds with a hit; in the whole collection about 4.7% have one here.
# D1 antag = Antagonist of Human D 1 Dopamine Receptor: qHTS; AID 504652, 2011; hit rate 3.2% among 360,000; activity change, negative = inhibition, % at 10 µM; HEK293 TREx D1 cells, calcium flux, dopamine EC80; active compounds read low; D(1A) dopamine receptor (Homo sapiens), P21728; in the data active means activity change below about -30%; further: on the % scale 0 is the no-effect control and ±100 the full control effect
# Target sequence (P21728 whole entry, looked up): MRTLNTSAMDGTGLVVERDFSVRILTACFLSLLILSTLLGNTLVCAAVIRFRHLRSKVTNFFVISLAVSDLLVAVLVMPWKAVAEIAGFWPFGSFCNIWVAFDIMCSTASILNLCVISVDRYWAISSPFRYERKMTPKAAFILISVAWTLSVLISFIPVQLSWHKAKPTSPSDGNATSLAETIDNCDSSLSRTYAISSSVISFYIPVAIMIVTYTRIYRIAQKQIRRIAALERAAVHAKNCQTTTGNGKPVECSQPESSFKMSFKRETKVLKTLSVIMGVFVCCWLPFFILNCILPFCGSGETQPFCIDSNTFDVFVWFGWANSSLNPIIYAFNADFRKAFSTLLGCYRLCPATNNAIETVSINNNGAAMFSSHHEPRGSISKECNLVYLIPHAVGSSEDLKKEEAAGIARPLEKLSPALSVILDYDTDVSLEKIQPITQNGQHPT
#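 Tetracycline-induced HEK293 Trex D1 cells, force-coupled to calcium, dye-loaded; compounds added and read 180 s, then EC80 dopamine added and calcium flux tracked kinetically another 180 s.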
# TRHR PAM = qHTS for Small Molecule Agonists and Allosteric Enhancers of Human TRH Receptor: Primary Screen for Enhancers; TRHR cells, fluo-8 calcium fluorescence, EC20 TRH enhancement; enhancement, % at 2 µM; hit rate 0.66% among 360,000; AID 493056, 2011; in the data active means enhancement above about 30%; further: 0% is about no effect
#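 Enhancer read-out: after compound pinning and an initial kinetic agonist-mode read, an EC20 of TRH (10 nM final) was injected and fluo-8 calcium signal (Ex 480/Em 530) followed at 1 s/cycle for 100 cycles in TRHR-expressing cells.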
# D1 ag = Allosteric Agonists of the Human D1 Dopamine Receptor: qHTS; D(1A) dopamine receptor (Homo sapiens), P21728; HEK293 T-REx D1 cells, calcium flux, agonist mode; activation, % at 2 µM; hit rate 1% among 360,000; further: 0% is about no effect
#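 Inducible HEK293 T-REx D1 cells, force-coupled to calcium signalling, were plated at 4000 cells/well with tetracycline and held overnight at 30 C. After no-wash calcium dye loading, compound-evoked calcium rise over 180 s flagged agonists.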
# TRHR agonist = qHTS for Small Molecule Agonists and Allosteric Enhancers of Human TRH Receptor: Primary Screen for Agonists. TRHR cells, calcium flux fluo-8, FDSS agonist mode. activation, % at 2 µM. hit rate 0.18% among 360,000; further: 0% is about no effect
#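 TRHR-expressing cells, plated overnight in medium with 10% serum, were loaded with fluo-8 calcium dye at room temperature. After a 10 s baseline, library compound was pin-added and calcium release was recorded kinetically (ex 480/em 530) as agonist response.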
# D1 PAM = Potentiators of Human D1 Dopamine Receptor: qHTS; D(1A) dopamine receptor (Homo sapiens), P21728; HEK293 TREx D1 cells, calcium flux, dopamine EC20 potentiation; potentiation, % at 10 µM; hit rate 0.036% among 360,000; AID 504651, 2011; in the data active means potentiation above about 30%; further: 0% is about no effect
# Starred values were filed as active, the others as inactive; . = no result shown; ! = a repeat was not active. Unless noted, no stated cut-off is given here; in the data, active means activation above about 30%; inactive means the rest.
SMILES,D1 antag,TRHR PAM,D1 ag,TRHR agonist,D1 PAM
O=C(Nc1cccc(C(F)(F)F)c1)c1cnn(-c2cccc(F)c2)c1C1CCNCC1,7,18,0,2,-4
COC(=O)c1ccc(N2CCN(S(=O)(=O)c3ccc(Br)cc3)CC2)c([N+](=O)[O-])c1,-33*,2,7,0,-2
CC(C)c1nnc(N2C(=O)C(O)=C(C(=O)c3cccs3)C2c2ccccc2)s1 (stereo not given),.,3,270*,169*,2
COc1cccc(C(=O)Nc2ccccc2OCc2cc(=O)n3ccccc3n2)c1,-34*,-2,1,0,-1
Cc1ccc(S(=O)(=O)n2ccc3cccnc32)cc1,7,-2,-1,0,-4
Cc1ccc(C)c(Nc2ccc3nonc3c2[N+](=O)[O-])c1,-11,2,5,-1,-6
COc1cc(OC)cc(C(=O)N2CCN(C(=O)COc3ccccc3)CC2)c1,3,4,-1,-1,1
O=[N+]([O-])c1cccc(NC(=S)Nc2nc(-c3ccc(Cl)cc3Cl)cs2)c1,-31*,3,7,1,-7
COc1ccc(-n2nc(C(=O)NCC(=O)N3CCN(c4ccccc4)CC3)c3ccccc3c2=O)cc1OC,-10,-8,-2,0,-1
Cc1ccccc1Nc1nc2ccccc2s1,12,9,37*,0,-8
CCN(CC)c1ccc(NC(=O)c2ccco2)c(C)c1,-14,4,-2,0,4
O=C(Cc1cccc(F)c1)N1CCCC(CO)(Cc2ccc(F)cc2F)C1 (stereo not given),31,-2,-1,1,-3
Fc1ccc2[nH]c3c(NCc4ccccc4)ncnc3c2c1,-40*,-3,26,8,-10
COc1ccc(N(Cc2cccs2)C(=O)c2ccccc2C)cc1,-36*,-5,4,0,1
c1ccc2[nH]c3cc4ncnc4cc3nc2c1,-1,10,33*,14,3
Cc1cc(Cl)c(S(=O)(=O)Nc2ccc3c(c2)OCO3)cc1OCC(N)=O,-34*,11,3,1,-4
O=C(COC(=O)c1ccc([N+](=O)[O-])cc1)Nc1ccc(Cl)cn1,-37*,5,5,0,6
Cc1ccc2nc(NCCc3ccc(Cl)cc3)c3nncn3c2c1,-61*!,8,2,1,-4
COc1ccccc1N1CCN(S(=O)(=O)/C=C/c2ccccc2)CC1,-37*,-8,1,0,-2
CCOC(=O)c1cc(-c2ccc(OC)cc2)n(CCC(=O)NCCc2ccccc2)c1C,3,13,2,0,4
Cc1ccc(NC(=O)CCS(=O)(=O)c2cc(Br)cc3c2N(C(=O)C2CC2)CC3)cc1,4,-4,3,-1,0
CNc1nc(-c2ccc3c(c2)CCN3C(=O)c2ccc(F)cc2)cs1,-38*,-2,9,0,-10
Cc1ccc2c(c1)c(=O)c(S(=O)(=O)c1ccc(C)c(C)c1)cn2CC(=O)Nc1ccccc1,-47*,10,1,2,-2
Cc1ccc(C)c(NC(=O)c2ccccc2NS(=O)(=O)c2cc([N+](=O)[O-])ccc2C)c1,-50*,-8,28,1,-11
O=C(/C=C/c1cccs1)N1CCN(Cc2ccc3c(c2)OCO3)CC1,1,1,1,0,-4
SMILES,D1 antag,TRHR PAM,D1 ag,TRHR agonist,D1 PAM
O=C(Cn1c(=O)c2cccn2c2ccc(F)cc21)NCc1cccc(Cl)c1,1,-2,0,0,-3
COc1ccccc1CNC(=O)C1CCN(C(=O)N(C)C)CC1,-38*,13,2,0,-2
COc1cccc(C(=O)/C=C/Nc2ccc(S(=O)(=O)Nc3ccc(C(C)=O)cc3)cc2)c1,-34*,2,3,0,-6
COc1cc(CNC(=O)c2cnc3c(-c4cccc(C)c4)c(C)nn3c2C)cc(OC)c1OC,7,1,0,0,-3
CC1CN(c2ccc([N+](=O)[O-])c(NCCOc3ccccc3)c2)CCN1 (stereo not given),-20,-3,32*,4,-10
COc1cccc(CNS(=O)(=O)c2cc3c4c(c2)CCC(=O)N4CCC3)c1,-8,11,11,-1,0
Cc1nc2cccnc2n1C1CCN(S(=O)(=O)c2ccc(C(C)C)cc2)CC1,0,1,39*,-1,0
CCOC(=O)Cn1c(C2CC(=O)N(c3ccc(C)cc3)C2)nc2ccccc21 (stereo not given),-46*,1,9,0,-4
COc1ccc(OCCNc2cc(N3CCCCC3)ccc2[N+](=O)[O-])cc1,-7,1,6,0,6
Cc1nn(-c2ccccc2)c(C)c1/C=C/C(=O)OCC(=O)Nc1ccc(C(N)=O)cc1,-16,4,1,0,5
O=C(CCc1ccccc1)NCCC1=CCCCC1,-33*,7,2,0,14
Fc1ccc(Nc2nc3nonc3nc2Nc2cccc(C(F)(F)F)c2)cc1,-37*,-10,24,7,-3
CCOC(=O)c1ccc(NC(=O)c2c(NCc3cc(OC)c(OC)cc3OC)sc3c2CCCC3)cc1,1,4,2,0,6
O=C(Nc1ccc(N2CCOCC2)c(Cl)c1)c1cccnc1,2,-3,1,1,-5
Cc1ccc(N(C)S(=O)(=O)c2ccc(-c3cnc(C4CC4)o3)cc2)cc1,-32*!,5,13,1,-3
COc1ccc(/C=C(\C#N)C(=O)NCc2ccccc2)cc1O,-5,7,3,0,.
O=C(NN=C1CCN(Cc2ccccc2)CC1)c1ccccc1O,-31*,4,0,1,-2
COc1ccc(-c2noc(CSc3nnc(-c4ccc(Cl)cc4)n3C)n2)cc1OC,-31*,0,-1,-1,-3
COCC(=O)N1CCN(c2ccc([N+](=O)[O-])cc2)CC1,-32*,4,4,0,-11
COc1ccc(C2=CC(c3ccccc3Cl)n3nc(-c4ccc(C)cc4)nc3N2)cc1 (stereo not given),4,-11,8,-1,1
O=c1c2ccccc2nc(/C=C/c2ccc(O)cc2)n1CCc1ccccc1,-41*,-5,3,2,-7
Cc1ccc(OCCn2nnc3sc4c(c3c2=O)CCC(C)C4)cc1 (stereo not given),3,-2,3,3,-1
Cc1ccc(C(=O)c2oc3ccccc3c2NC(=O)COc2ccccc2C)cc1,5,0,3,0,2
CC1CN(C(=O)c2ccc(NS(=O)(=O)c3ccc(C(C)(C)C)cc3)cc2)CC(C)O1 (stereo not given),-4,7,35*,5,-4
